# CF NFkB block: cystic fibrosis NF-kB activation inhibition; KKLEB NF-kB-GFP reporter, PAF-induced, GFP fluorescence overnight; inhibition, % at 5 µM; actives 0.86% (n = 360,000); AID 588850;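 active = at least 50% inhibition at 5 µM, scaled per plate between neutral and stimulator controls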;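 also: PAF is a Pseudomonas aeruginosa culture filtrate used as stimulus; plate controls were PAF-stimulated DMSO wells for no effect and unstimulated DMSO wells for full effect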
# Mdm2-MdmX inh: inhibitors of human Mdm2/MdmX interaction; SaOS-2 split-luciferase Mdm2/MdmX complementation, luminescence; inhibition, % at 8 µM; actives 3% (n = 330,000); AID 485346;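 active = inhibition of at least 50% at 8 µM in the primary screen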
# KKLEB cytotox: counter-screen for CF NF-kB inhibitors: cytotoxicity; KKLEB CF airway cells viability, ATPlite luminescence, overnight; hits give low values; cells stimulated with P. aeruginosa culture filtrate; activity change (cytotoxicity), % at 5 µM; actives 0.36% (n = 360,000); AID 602141;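 active = corrected activity change at or below -50% at 5 µM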
# ABHD5 PLIN5 PPI: blocks binding of human ABHD5 to perilipin-5 | Q00G26+Q8WTS1 | Split G. princeps luciferase complementation, luminescence, 4 h | inhibition, % at 4 µM | actives 0.78% (n = 360,000) | AID 602281;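 active = inhibition above the mean inhibition across every tested compound plus 3 SD, cut at about 22% in these data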;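 also: 0% = DMSO only wells and the 100% control is not disclosed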
# Target sequence (Q00G26 whole entry, looked up): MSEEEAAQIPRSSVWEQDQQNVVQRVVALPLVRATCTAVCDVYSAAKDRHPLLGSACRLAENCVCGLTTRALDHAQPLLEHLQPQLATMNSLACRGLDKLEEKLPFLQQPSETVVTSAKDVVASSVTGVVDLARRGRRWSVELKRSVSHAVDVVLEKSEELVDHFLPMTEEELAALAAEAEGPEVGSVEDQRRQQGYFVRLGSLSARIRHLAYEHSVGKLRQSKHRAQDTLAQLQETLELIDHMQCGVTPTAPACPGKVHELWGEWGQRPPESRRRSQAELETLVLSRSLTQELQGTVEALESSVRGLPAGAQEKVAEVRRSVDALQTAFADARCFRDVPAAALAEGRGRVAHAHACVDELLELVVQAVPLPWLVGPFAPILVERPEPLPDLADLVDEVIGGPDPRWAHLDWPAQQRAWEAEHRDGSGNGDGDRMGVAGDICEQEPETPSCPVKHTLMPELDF
# Target sequence (Q8WTS1 whole entry, looked up): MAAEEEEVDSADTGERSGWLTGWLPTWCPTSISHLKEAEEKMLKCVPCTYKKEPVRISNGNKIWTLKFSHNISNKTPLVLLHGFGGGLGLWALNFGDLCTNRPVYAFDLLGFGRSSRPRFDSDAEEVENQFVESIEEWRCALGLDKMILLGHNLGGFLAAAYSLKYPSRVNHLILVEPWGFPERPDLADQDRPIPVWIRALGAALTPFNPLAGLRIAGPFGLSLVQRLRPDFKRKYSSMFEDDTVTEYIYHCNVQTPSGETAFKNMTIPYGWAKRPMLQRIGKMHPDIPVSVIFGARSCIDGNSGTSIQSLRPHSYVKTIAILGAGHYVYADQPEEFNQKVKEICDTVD
# HIF-2a inh: HIF-2a inhibition; 786-0 RCC cells HIF-2a reporter, luciferase luminescence, overnight; inhibition, % at 18.8 µM; actives 0.72% (n = 360,000);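 active = inhibition of the luminescence signal of 40% or more relative to plate controls, in a single-dose primary screen at 18.75 µM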
# Peg3 prom inh-1: reduces Peg3 promoter-driven luciferase expression in HeLa; HeLa PEG-Prom luciferase reporter, luminescence, overnight; inhibition, % at 20 µM; actives 1.7% (n = 360,000); AID 588405;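 active = inhibition of at least 50% at 20 µM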
# Mdm2 MdmX conf-1: confirmation of human Mdm2/MdmX interaction inhibitors. shares compounds with Mdm2-MdmX inh. Mdm2-MdmX binding, luminescent assay. inhibition, % at 8 µM. actives 55% (n = 10,000)
# FLuc counter: full-length luciferase inhibition in Mdm2/MdmX counter-screen. shares compounds with Mdm2-MdmX inh. SaOS-2 full-length luciferase counterscreen, luminescence. inhibition, % at 8 µM. actives 77% (n = 6,200). AID 504607;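 active = mean inhibition at 8 µM reaching about 37%, which flags the compound as non-specific, limit read from the data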;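 also: p53-null SaOS-2 cells with luciferase driven by a doxycycline-inducible promoter; compound on cells about two nights before reading with doxycycline added after day one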
# Peg3 prom inh-2: confirmation of Peg3 promoter inhibitors. shares compounds with Peg3 prom inh-1. HeLa PEG-Prom luciferase reporter, luminescence, overnight. inhibition, % at 20 µM. actives 84% (n = 1,300). AID 602417;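 active = at 20 µM dose, 40% or more inhibition averaged across four replicates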
# CF NFkB conf: CF NF-kB inhibition confirmation, single concentration; KKLEB CF airway cells, PAF-induced NF-kB-GFP fluorescence, overnight; AID 602472; shares compounds with CF NFkB block; inhibition, % at 5 µM; actives 64% (n = 1,300);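 also: stimulus PAF is a Pseudomonas aeruginosa filtrate and not platelet activating factor; plate controls were DMSO wells with stimulus for no effect and unstimulated DMSO wells for full effect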
# ABHD5 PLIN5 conf: confirmation of human ABHD5-PLIN5 interaction inhibitors. actives 67% (n = 2,200). biochemical ABHD5-PLIN5 interaction, luminescence. shares compounds with ABHD5 PLIN5 PPI. inhibition, % at 4 µM; in the data active = inhibition above about 23%;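 also: 0% = DMSO vehicle wells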
# HNF4 counter: HNF4 split-luciferase signal hit, counter-screen. actives 77% (n = 2,200). shares compounds with ABHD5 PLIN5 PPI. HNF4 dimerization, luminescence, biochemical. inhibition, % at 4 µM. AID 651674;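 active = mean inhibition across replicate wells exceeding the computed hit threshold, cut at about 13% in these data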;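 also: light from luciferase halves that rejoin when HNF4 fusion proteins dimerize; 0% = DMSO only wells and the 100% control is not given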
# Mdm2 MdmX conf-2: confirmation of inhibitors of human Mdm2/MdmX interaction, set 2; shares compounds with HIF-2a inh; SaOS-2 split-luciferase Mdm2/MdmX complementation, luminescence; inhibition, % at 8 µM; actives 99% (n = 740); AID 504601;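 active = mean inhibition of the luminescence signal across two replicates at or above 26 percent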
# HIF-2a inh conf: confirmation of HIF-2a inhibitors | shares compounds with HIF-2a inh | 786-0 RCC cells, HIF-2a luciferase reporter luminescence, overnight | inhibition, % at 18.8 µM | actives 56% (n = 1,800);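 active = mean inhibition across four replicates of at least 40 percent at the single tested concentration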
# HIF-1a counter: counter-screen for HIF-2a inhibitors: HIF-1a inhibition in MiaPaCa-2 cells | shares compounds with HIF-2a inh | MiaPaCa-2 HIF-1a luciferase reporter, desferoxamine, overnight | inhibition, % at 18.8 µM | actives 72% (n = 1,800) | AID 651589;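 active = mean inhibition of the reporter signal across four replicates at the single tested dose of 50% or more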
# Starred values were filed as active, the others as inactive; / = no result shown. Sampled rows, rich in hits. Any-hit rate of the full collection: about 4.6%. Rule as the data show it, unless noted: active = inhibition above about 40%; inactive = the rest.
SMILES,CF NFkB block,Mdm2-MdmX inh,KKLEB cytotox,ABHD5 PLIN5 PPI,HIF-2a inh,Peg3 prom inh-1,Mdm2 MdmX conf-1,FLuc counter,Mdm2 MdmX conf-2,others
CCOC(=O)c1c(C=O)c(C)n(Cc2ccc(Cl)cc2)c1C,14,37,7,1,22,27,/,/,/,
Cn1c(/C=C/c2cccc([N+](=O)[O-])c2)c([N+](=O)[O-])c(=O)n(C)c1=O,46,84*,5,22,45*,32,52*,43*,/,HIF-2a inh conf=38;HIF-1a counter=57*
CCn1nc(C)cc1-c1nnc(Sc2ncc([N+](=O)[O-])s2)n1C,95*,96*,-82*,24*,96*,110*,97*,51*,103*,Peg3 prom inh-2=100*;ABHD5 PLIN5 conf=25*;HNF4 counter=110*
O=C(OCn1ncc(Cl)c(Cl)c1=O)c1cccc(C(F)(F)F)c1,78*,82*,-38,4,93*,104*,100*,52*,103*,HIF-2a inh conf=97*;HIF-1a counter=105*
COc1cc(C#Cc2c(-c3cncn3C)n(C)c3ccc(-c4ccc5cc[nH]c5c4)cc23)cc(OC)c1,-13,46,9,5,-139,-115,/,/,/,
O=C(NCCS(=O)(=O)NCCc1ccccc1)c1ccc2c(c1)OCO2,13,-43,13,12,-158,-255,/,/,/,
COc1ccc(NC(=O)N(C)[C@H]2C[C@H]3c4[nH]c5ccccc5c4CCN3C[C@H]2[C@H](C)O)cc1,26,/,-13,3,-12,-7,/,/,/,
CCOc1ccc2nc(SCC(=O)NNC(=O)c3ccco3)c(C)cc2c1,4,-3,2,-2,-3,6,/,/,/,
O=C(C[C@H]1C[C@H](C(=O)N2CCOCC2)[C@@]2(CCC3CCCC3)c3[nH]c4cc(-c5ccco5)ccc4c3CCN2C1=O)NCCC1=CCCCC1,30,42,6,18,-14,26,/,/,/,
COc1ccc(OC)c(-c2nnc3n2N=C(c2ccc(OC)c(OC4CCOC4)c2)CS3)c1 (stereo not drawn),54*,68*,-10,-4,20,2,63*,93*,/,CF NFkB conf=65*
CCOCCCNCc1ccc(OC)cc1,-20,18,12,3,12,19,/,/,/,
O=C(CN(C(=O)C1CSC(=O)C1)c1ccc(F)cc1)NCc1ccc2c(c1)OCO2 (stereo not drawn),-11,14,-4,5,17,22,/,/,/,
CC(=O)c1c(C)oc2ccc(N(C(C)=O)S(=O)(=O)c3ccc(Cl)c([N+](=O)[O-])c3)cc12,42,98*,-9,-4,69*,104*,95*,57*,/,HIF-2a inh conf=-1;HIF-1a counter=107*
Cc1nn(Cc2c(F)c(F)c(F)c(F)c2F)c(C)c1NC(=O)c1ccc(COc2ccc(Cl)cc2Cl)o1,-10,47,-11,7,-5,31,/,/,/,
CC(=O)Nc1cccc(C(=O)/C=C/c2ccc(Br)cc2)c1,78*,97*,-16,79*,92*,101*,74*,53*,103*,CF NFkB conf=-69;ABHD5 PLIN5 conf=94*;HNF4 counter=88*;HIF-2a inh conf=16;HIF-1a counter=105*

# High-throughput results from PubChem.
